# IL-1B inflam inh – inhibitors of inflammasome signaling (IL-1 beta secretion) | THP-1 LPS/ATP IL-1B secretion, AlphaLISA, 16 h; hits give low values | activity change, % at 57.5 µM | actives 4.7% (n = 360,000) | AID 743279; in the data active means activity change below about -50%; inconclusive means mostly about -30% to -49%
#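 Secreted IL-1B measured by AlphaLISA bead assay after 16 h compound exposure of THP-1 cells; compounds (final up to 57.5 uM) added 1 h before LPS (250 ng/mL) and ATP (1.25 mM) stimulation; lower signal means less secretion.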
# HT1080 IDH1KD tx – toxicity to HT-1080 IDH1 knockdown cells (counter line); actives 2% (n = 360,000); Potency, µM (highest dose often 46.1 µM), for the others: at the highest dose activity, negative = toxicity, usual class: cytotoxic; HT-1080 IDH1 knockdown viability, ATP luminescence, 48 h;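 further: potency means the concentration at half of the fitted maximal effect; 0% = DMSO wells and -100% = cell-free medium wells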
#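 CellTiter-Glo luminescence after 48 h compound exposure at 37 degrees C of IDH1-knockdown HT-1080 cells in 5% FBS RPMI. %Activity scaled between DMSO wells and cell-free media wells, with curves fitted and assigned curve classes.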
# ELG1 DNA repair – ELG1-dependent DNA repair inhibition | HEK293T ELG1-luciferase reporter, luminescence, 16 h; DNA damage induced by 5-fluorouridine | Potency, µM (highest dose often 46.1 µM), inactives show top-dose activity change, negative = inhibition, usual class: inhibitors | AID 504467 | actives 2.3% (n = 330,000); further: potency means the concentration at half of the fitted maximal effect; nearly all actives have a fitted effect of over 55% in size
#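 In this reporter screen, reduction of luminescence relative to DMSO vehicle indicated activity. Compounds and 5-fluorouridine were added together to 2,000 cells per well, incubated for 16 hr at 37 °C, then developed with ONE-Glo.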
# DT40 TDP1 CPT – DT40-hTDP1 cell growth loss with CPT. AID 686979. chicken DT40 Tdp1-/-;hTDP1 cells + 20 nM CPT, ATP luminescence, 48 h. Potency, µM (titrated, usually from 46.2 µM), for the others: at the top dose activity change, negative = growth inhibition, hits mostly inhibitors. actives 12% (n = 420,000); further: potency means the concentration at half of the fitted maximal effect; nearly all actives have a fitted effect of over 55% in size
#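 Chicken DT40 Tdp1-/- cells stably complemented with human TDP1 were seeded at 400 cells/well in medium containing 20 nM camptothecin, exposed to pin-transferred compounds, and grown at 37 °C for at least 48 hr. Viability was read as ATP luminescence.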
# DT40 TDP1 no CPT – qHTS for Inhibitors of human tyrosyl-DNA phosphodiesterase 1 (TDP1): qHTS in cells in absence of CPT; DT40 Tdp1-/- hTDP1 cells, no CPT, ATP luminescence, 48 h; Potency, µM (series often up to 46.2 µM), without a hit: top-dose activity change, negative = growth inhibition, most hits filed as inhibitors; actives 15% (n = 420,000); AID 686978, 2013; further: potency means the concentration at half of the fitted maximal effect; nearly all actives have a fitted effect of over 55% in size
#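 No-CPT arm: Tdp1-/-;hTDP1 DT40 cells (400/well) plus compounds, incubated ≥48 hr at 37 °C. Readout CellTiter-Glo luminescence.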
# HT1080-NT tox – kills 2HG-producing HT-1080-NT fibrosarcoma cells; HT-1080-NT fibrosarcoma viability, CellTiter-Glo ATP luminescence, 48 h; Potency, µM (highest dose often 46.1 µM), for inactives: top-dose activity, negative = less viability, hits mostly cytotoxic; actives 1.6% (n = 360,000);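 further: NT is the 2HG producing partner of a matched IDH1 knockdown line; potency means the concentration at half of the fitted maximal effect; 0% = DMSO-treated cells and -100% = media-only wells without cells; nearly all actives have a fitted effect of over 55% in size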
#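 Luminescent CellTiter-Glo readout after 48 hours of compound exposure at 37 degrees C defined viability of HT-1080-NT cells. Activity was normalized to DMSO wells and cell-free media wells; concentration-response curves were fitted and assigned curve classes.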
# Starred values were filed as active, the others as inactive; ? = inconclusive; / = not tested or not shown. An excerpt weighted towards active compounds, which were near 19% of everything screened. Unless noted, the call rests on the fitted dose curve; in most records, active means well fitted curve in the direction sought with a large enough effect; inconclusive means small, poorly fitted or top-dose-only effect, or another doubt; inactive means no such curve, though single readings can be large; an effect the other way counts as inactive or inconclusive. Unless noted, on the % scale 0 is the no-effect control and ±100 the full control effect.
SMILES,IL-1B inflam inh,HT1080 IDH1KD tx,ELG1 DNA repair,DT40 TDP1 CPT,DT40 TDP1 no CPT,HT1080-NT tox
CCOc1ccc(CCN2C(=O)C(=O)N([C@@H](CC(C)C)CN3CCC[C@H]3CN3C(=O)C(=O)NC[C@@H]3Cc3ccc(O)cc3)C[C@@H]2Cc2ccccc2)cc1,-3,?,/,?,16µM*,-29%
Cc1ccc(C)c(N2CCN(c3ccc4cc(S(=O)(=O)N5CCCCC5)ccc4n3)CC2)c1,26,13%,?,?,?,-5%
COc1ccc(S(=O)(=O)NC(=O)C2(C)CCN2C(=O)CCC2CCCC2)cc1OC (stereo not given),35,?,/,?,-5%,7%
Cn1c(N)c(C(=O)CCl)c(=O)n(Cc2ccccc2)c1=O,-97*,6%,21µM*,2.3µM*,5.8µM*,-2%
Cc1ccc(-c2noc(CN3CCOCC3)n2)cc1,-3,17%,?,10%,10%,?
CC[C@H]1c2[nH]c3ccccc3c2C[C@@H]2C(=O)N(c3ccc(F)cc3)C(=O)N21,10,-10%,8.2µM*,16µM*,?,-1%
O=C(NCC1CCC2(CCN(Cc3cnn(-c4ccc(F)cc4)c3)CC2)O1)c1ccccc1 (stereo not given),/,/,/,-9%,-27%,/
CCN(CC)c1ccc(-c2n[nH]c(=S)n2-c2ccccc2C)cc1,43,-8%,?,21µM*,18µM*,-18%
O=C(NC1CC1)c1ccc2c(c1)N(Cc1ccc(Cl)cc1)CCS2,-17,-20%,-12%,?,?,-8%
C[C@H]1CN([C@@H](C)CO)C(=O)c2cc(Br)cnc2O[C@H]1CN(C)Cc1ccccc1C(=O)O,25,11%,/,-3%,2%,15%
O=C(Nc1ccccc1)c1cccc(Cn2cc(C(F)(F)F)ccc2=O)c1,-4,-6%,2%,?,21µM*,3%
CN(C)CCNC(=O)c1cccc2ccc(-c3ccc(-c4ccccc4)cc3)nc12,-57*,?,/,?,?,-4%
N#Cc1c(NC(=O)c2cc(-n3cnnc3)ccc2Cl)sc2c1CCCC2,-14,?,-24%,21µM*,13µM*,?
Cc1cnc(C(=O)OCC(=O)Nc2cc(S(=O)(=O)N3CCOCC3)ccc2Cl)cn1,8,21%,10%,-6%,5%,12%
CNC(=S)N/N=C/c1c2ccccc2c(Cl)c2ccccc12,12,-13%,8%,5.8µM*,5.8µM*,-10%
CC[C@H](C)Cc1cn([C@@H](CCCN=C(N)N)C(=O)NCCCCCCCCCCC(=O)N2CCNCC2)nn1,-10,-5%,15%,?,-10%,-2%
C=CCN([C@@H](CC(C)C)C(=O)OC)S(=O)(=O)N(CC=C)[C@@H](CC(C)C)C(=O)OC,36,-7%,18%,?,18µM*,8%
COc1cc(C(O)c2nc3ccccc3s2)cc(OC)c1OC (stereo not given),9,-11%,-6%,4.1µM*,9.2µM*,-12%
Cc1cc(C)n(-c2ccc(C(=O)Nc3cc(S(=O)(=O)N(C)C)ccc3Cl)cc2)n1,-24,-7%,?,16µM*,?,-2%
COc1ccccc1NC(=O)Nc1nc(C(N)C2CCCCC2)cs1 (stereo not given),/,?,/,23µM*,15µM*,16µM*
Cc1ccccc1C1=CCN(c2ncc(NC(=O)c3ccc(Cl)cc3)cc2C(=O)O)CC1,/,/,/,?,23µM*,/
COc1cccc(NC(=O)CSc2nnc3ccc(-c4ccccn4)nn23)c1,23,-3%,5%,-24%,-17%,-8%
CC(C)Sc1nnc2n(CCc3ccccc3)c(=O)c3c4c(sc3n12)COC(C)(C)C4,9,17%,/,23µM*,21µM*,7%
COC(=O)[C@]12CCCCC=C1N(Cc1ccc3c(c1)OCO3)C(=O)[C@H](CC(=O)N1CCC(c3ccccc3)CC1)C2,-13,-13%,/,?,18µM*,-24%
COc1ccc(-c2cc(C(F)(F)F)n3nc(C(=O)NCCCn4ccnc4)cc3n2)cc1,-59*,-1%,?,-30%,?,-2%
SMILES,IL-1B inflam inh,HT1080 IDH1KD tx,ELG1 DNA repair,DT40 TDP1 CPT,DT40 TDP1 no CPT,HT1080-NT tox
O=c1c2cc3c(cc2nc2sc(Nc4ccc(F)c(Cl)c4)nn12)OCO3,/,/,/,-14%,-1%,/
CN(C(=O)C1CCCN(c2ncnc3c2nc2n3CCCCC2)C1)c1ccccc1F (stereo not given),/,/,/,23µM*,12µM*,/
CN1C(=O)C(C)(C)c2cc(S(=O)(=O)N3CCC(C(=O)Nc4ccc(Cl)cc4)CC3)ccc21,9,14%,5%,-20%,-21%,20%
CN(C)CCNc1ncnc2c1ncn2[C@H]1CN(Cc2cccs2)C[C@@H](CO)O1,26,4%,/,?,-17%,18%
CCOc1ccc2nc(N3CCC(C(=O)N4CCN(C5CCCCC5)CC4)CC3)sc2c1,-1,2%,?,8.2µM*,?,-1%
CCN(CCC#N)c1ccc(/C=C/c2ccnc3ccccc23)cc1,/,/,/,?,20µM*,/
CCOc1ccc(C(=O)NCCC(=O)N2CCC3(CC2)NCCc2[nH]cnc23)cc1OCC,-1,10%,?,1%,14%,6%
CC1CCC(C#N)(N(C)C(=O)CSc2nnc(C3CC3)n2C2CC2)CC1 (stereo not given),10,11%,?,9%,15%,10%
Cc1ccccc1Nc1nc(N)nc(CSc2nnc(C)n2C)n1,6,15%,22%,-3%,14%,1%
CS(=O)(=O)c1ccccc1-c1nnc(NC(=O)c2ccc(S(=O)(=O)N3CCCC3)cc2)o1,-2,-23%,7%,-11%,-3%,-9%
COc1cc(-c2nc(C(=O)NC3CCN(Cc4ccccc4)CC3)cc3c2[nH]c2ccccc23)cc(OC)c1OC,-12,?,?,12µM*,13µM*,?
Cc1ccc(CNC(=O)c2ccc3c(c2)NC(=O)CS3)cc1,-19,0%,2%,?,-20%,-2%
Cc1ccc(S(=O)(=O)CC(O)COc2ccc(F)cc2Cl)c(C)c1 (stereo not given),-145*,-10%,-12%,-9%,-14%,1%
O=C(NCc1ccccc1Cl)[C@@H]1CCCN1S(=O)(=O)c1ccc(Cl)cc1,-51*,-5%,-19%,?,16µM*,-1%
C[C@H](CO)N1C[C@H](C)[C@@H](CN(C)C(=O)Nc2ccc(C(F)(F)F)cc2)Oc2ccc(NC(=O)C3CCCCC3)cc2C1=O,-53*,-2%,?,?,?,-3%
COCCn1cnnc1SCC(=O)Nc1cc(OC)c([N+](=O)[O-])cc1C,6,-2%,-20%,-13%,-5%,16%
